Data as given in PubChem BioAssay AID686978 (National Center for Advancing Translational Sciences (NCATS), 2013).
Screen size: about 420,000 compounds; about 64,000 (15%) were called active. Inconclusive results (about 27%) are left out. These entries were drawn from the full list. A number with no mark means an inactive call. The call rests on the fitted dose curve; in most records, active means well fitted inhibition curve with a large enough effect; inconclusive means small, poorly fitted or top-dose-only effect; inactive means flat fitted curve, though single readings scatter.

Assay: qHTS for Inhibitors of human tyrosyl-DNA phosphodiesterase 1 (TDP1): qHTS in cells in absence of CPT; further: nearly all actives have a fitted effect of over 55% in size
Details: DT40 Tdp1-/- hTDP1 cells, no CPT, ATP luminescence, 48 h; activity change, negative = growth inhibition: at 46.2 µM (top of the series)
Method in brief: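 Compound effects on proliferation are scored in DT40 Tdp1-/-;hTDP1 cells in the absence of CPT. ATP levels (CellTiter-Glo luminescence) are recorded after a ≥48 hr, 37 °C incubation.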
On the % scale 0 is the no-effect control and ±100 the full control effect; potency means the concentration at half of the fitted maximal effect.

Row | Structure (SMILES) | activity change, negative = growth inhibition | Potency
1 | O=C(/C=C/c1c(F)cccc1Cl)Nc1nn[nH]n1 | 1.45% | –
2 | CCS(=O)(=O)Nc1ccc(C2=NN(C(C)=O)C(c3cccs3)C2)cc1 (stereo unspecified) | – | 5.8 µM (active)
3 | COc1cc(OC)cc(C(=O)N[C@H](C(=O)OCC(=O)NC(C)c2ccccc2)C(C)C)c1 (stereo partly specified) | -21.4% | –
4 | CCCCCCCCn1c2c(c(=N)c3c1CCC3)CCCC2 | – | 1.03 µM (active)
5 | CCC(C)(C)NC(=O)C1c2ccccc2Oc2ccccc21 | -10.4% | –
6 | COc1cc(/C=N/NC(=O)Cc2ccccc2)cc(OC)c1OC | -8.58% | –
7 | C=CCN(C(=O)Nc1ccc2c(c1)nc(C)n2C)c1ccccc1 | -6.75% | –
8 | O=C(c1csnn1)N1CCC2(CCN(Cc3nccs3)CC2)CC1 | -9.33% | –
9 | Cc1cccc(Cc2c(C)nc3nc(SCc4ccccc4Cl)nn3c2C)c1 | – | 20.6 µM (active)
10 | COCCCNC(=O)Cn1c(=O)n(Cc2ccccc2Cl)c(=O)c2cc(OC)c(OC)cc21 | -12.9% | –
11 | CC/C(O)=N\S(=O)(=O)c1ccc(N=NN(C)C)cc1 | -6.75% | –
12 | C=C1C2C[C@H](O)C(C)(C)[C@@]2(O)[C@H](O)C[C@]23C[C@@](C)(O)[C@H](CC[C@H]12)[C@H]3O (stereo partly specified) | 12.3% | –
13 | Cc1ccc(S(=O)(=O)N(C)CC(=O)NC2CCCC2)cc1 | -2.7% | –
14 | COc1cc(NC(=S)NCc2ccco2)c(OC)cc1Cl | -6.81% | –
15 | CCN(CC)CCNC(=O)C1c2ccccc2C(=O)N(C)C1c1cn(C)c2ccccc12 (stereo unspecified) | -1.64% | –
16 | CCOc1ccc(-c2cc3nc(C4CCN(C(=O)OC(C)(C)C)CC4)c(C(=O)Nc4ccc(C(=O)OC)cc4)cn3n2)cc1 | 21.5% | –

Row | Structure (SMILES) | activity change, negative = growth inhibition | Potency
17 | Cc1cc(=O)oc2c3c(cc(OCC(=O)N[C@H](C(=O)O)c4ccccc4)c12)OC(C)(C)CC3 | -17.6% | –
18 | COc1ccccc1-n1ccnc1SCC(=O)NC(C)(C)C | -15.4% | –
19 | CCOC(=O)N1CCN(Cc2oc(CO)cc(=O)c2O)CC1 | 3.91% | –
20 | Cc1cccc(NC(=O)N2CCN(C)c3ncccc32)c1C | -13.9% | –
21 | CC1CCCN(CC(=O)Nc2cc(Cl)ccc2Oc2ccccc2)C1 (stereo unspecified) | – | 16.4 µM (active)
22 | O=S(=O)(c1ccc2nc(NCc3ccccc3Cl)ccc2c1)N1CCCCC1 | – | 10.3 µM (active)
23 | Cc1coc(C)c1C(=O)CC1(O)C(=O)N(C)c2ccc(Cl)cc21 (stereo unspecified) | -16.7% | –
24 | O=C(Nc1ccccc1Cl)Nc1cccc2cccnc12 | -2.9% | –
25 | O=C(Cn1cnc2ccccc21)N/N=C/c1ccco1 | 15% | –
26 | O=C(CCCCn1c(=O)[nH]c2ccccc2c1=O)NCc1ccc2c(c1)OCO2 | -26.8% | –
27 | Nn1c(SCC(=O)Nc2nccs2)nncc1=O | -5.81% | –
28 | COc1cc(OC)cc(C(=O)NCC(=O)OCc2csc(-c3ccccc3)n2)c1 | – | 23.1 µM (active)
29 | O=C(CSc1n[nH]c(-c2ccccc2)n1)N1CCCCC1 | -7.63% | –
30 | O=C1CCCCN1CCCC(=O)N1CCCC(Nc2ccc(F)cc2)C1 (stereo unspecified) | -24.8% | –
31 | Oc1ccc(Cl)cc1/C=N/c1nc2ccccc2[nH]1 | -2.28% | –
